Assay outcomes: PubChem, National Center for Advancing Translational Sciences (NCATS)
In the library only some 3.2% were active in any assay of this set; here they are far more common.
USP1 inh: USP1/UAF1 (human) deubiquitinase inhibition; AID 743255; O94782; recombinant USP1/UAF1, Ub-Rhodamine cleavage fluorescence; Potency, µM (top dose mostly 57.1 µM), usual class: inhibitors; actives 0.23% (n = 390,000); note: nearly all actives have a fitted effect of over 60% in size
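High-throughput fluorogenic screen: 1nM USP1/UAF1 complex, Ub-Rho substrate 150nM final, 50mM HEPES pH 7.8 with 0.5mM EDTA, 0.1 mg/ml BSA, 1mM TCEP and 0.01% Tween-20.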
VDR inh: vitamin D3 receptor (human) inhibition; AID 504847; P11473; VDR-SRC2-3 peptide fluorescence polarization, 2 h; actives 0.93% (n = 400,000); Potency, µM, usual class: inhibitors
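Two reagent solutions held at 4 deg C in the dark were dispensed, compounds pinned at 23 nl, and the mixture incubated 2 h at room temperature. Read-out: fluorescence polarization of VDR–SRC2-3 peptide binding.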
PLK1 PBD inh: inhibitors of human PLK1 polo-box domain binding; Potency, µM, usual class: inhibitors; Plk1 PBD binding of FITC phosphopeptide, fluorescence polarization; P53350; actives 2.8% (n = 360,000); AID 720504; note: series mostly up to about 57 µM; nearly all actives have a fitted effect of over 65% in size
Target sequence (P53350 whole entry, looked up, the tested form may be a part): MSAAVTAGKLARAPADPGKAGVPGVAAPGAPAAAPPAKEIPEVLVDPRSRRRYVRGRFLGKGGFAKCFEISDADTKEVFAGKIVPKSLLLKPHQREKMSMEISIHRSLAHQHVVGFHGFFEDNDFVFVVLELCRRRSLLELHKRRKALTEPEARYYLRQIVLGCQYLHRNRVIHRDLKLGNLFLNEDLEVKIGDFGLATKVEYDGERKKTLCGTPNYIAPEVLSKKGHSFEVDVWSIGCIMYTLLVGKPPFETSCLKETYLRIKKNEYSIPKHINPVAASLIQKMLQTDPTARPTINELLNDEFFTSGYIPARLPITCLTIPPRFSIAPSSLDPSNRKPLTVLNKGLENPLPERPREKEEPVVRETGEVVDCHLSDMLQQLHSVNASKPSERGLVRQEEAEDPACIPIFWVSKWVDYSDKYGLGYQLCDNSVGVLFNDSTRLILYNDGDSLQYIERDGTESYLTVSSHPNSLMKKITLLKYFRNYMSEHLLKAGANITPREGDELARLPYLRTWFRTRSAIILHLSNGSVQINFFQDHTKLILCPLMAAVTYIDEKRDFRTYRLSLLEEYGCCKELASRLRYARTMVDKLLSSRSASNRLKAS
GALK inhibitor: inhibitors of human galactokinase; P51570; Purified GALK, Kinase-Glo residual ATP luminescence; Potency, µM (titrated, usually from 57.5 µM), hits mostly inhibitors; actives 0.007% (n = 270,000); AID 1868
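Luminescence from leftover ATP (Ultra-Glo luciferase/luciferin) served as read-out after a 1 h room-temperature reaction of 5 nM GALK with 35 uM ATP and 100 uM galactose.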
FBPA coupling cs: inhibits coupling enzyme system, counter-screen for aldolase hits; coupling enzyme system counterscreen, AmpLite Red fluorescence; activity change, negative = inhibition, % at 58.2 µM, hits read low; actives 0.67% (n = 290,000); AID 2472; in the data active = activity change below about -30%
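Final compound at 57.5 uM, incubated 10 min at RT with coupling enzyme reagent (glyceraldehyde-3-phosphate), then 20 min with substrate and AmpLite Red detection. Fluorescence read at 525/598 nm; tests interference with the coupling assay, not aldolase inhibition.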
USP2a block: USP2a (human) protease inhibition | O75604 | USP2 core, Ub-CHOP2 coupled fluorogenic reporter, 485/531 | Potency, µM (top dose mostly 38.3 µM), actives largely listed as inhibitors | actives 0.01% (n = 330,000) | AID 463254
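Cell-free coupled assay: 10nM USP2 core preincubated 30min RT with compound in Tris-HCl pH 8.0/CaCl2/CHAPS buffer, then 25nM Ub-CHOP2 and 25nM reporter substrate; fluorescence (Ex 485/Em 531) read after 60min RT, normalized to NEM inhibition, concentration-response curves fitted.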
TbPYK inh: Trypanosoma brucei pyruvate kinase inhibition, cherry-pick confirmation; shares compounds with PLK1 PBD inh; recombinant TbPYK, Kinase-Glo ATP luminescence; Potency, µM (highest dose often 76.9 µM), actives largely listed as inhibitors; actives 67% (n = 890); AID 720569; note: nearly all actives have a fitted effect of over 70% in size
TbPYK ADP-Glo: orthogonal confirmation of Trypanosoma brucei pyruvate kinase inhibitors. recombinant TbPYK, ADP-Glo luminescence, 60 min. Potency, µM (highest dose often 76.9 µM), usual class: inhibitors. shares compounds with PLK1 PBD inh. AID 720584. actives 62% (n = 890); note: nearly all actives have a fitted effect of over 75% in size
Hits are given with their value; . = inactive; ? = inconclusive; / = no result given. Unless noted, calls come from the whole dose curve; as a rule, active = well fitted curve in the direction sought with a large enough effect; inconclusive = small, poorly fitted or top-dose-only effect, or another doubt; inactive = no such curve, though single readings can be large; an effect the other way counts as inactive or inconclusive.

SMILES | USP1 inh | VDR inh | PLK1 PBD inh | GALK inhibitor | FBPA coupling cs | USP2a block | TbPYK inh | TbPYK ADP-Glo
N/C(CN1CCCC1=O)=N\OC(=O)c1ccc(Cl)c(Cl)c1 | . | . | . | . | . | . | / | /
N#CC1=C2SCN(c3ccc(F)cc3)CN2C(=O)CC1c1cccc(F)c1 (stereo unspecified) | . | ? | 27µM | . | . | . | 4µM | 2µM
NS(=O)(=O)c1ccc(CCNC(=O)c2cncc(Br)c2)cc1 | . | ? | 3µM | . | . | . | . | .
Cc1ccc(-c2cc(C(=O)Nc3cccnc3)c3ccccc3n2)o1 | . | . | ? | . | . | . | ? | .
COc1cccc(S(=O)(=O)Nc2ccc3c(c2)[C@@H]2C[C@@H](CC(=O)NCc4ccc(Cl)cc4)O[C@@H](CO)[C@@H]2O3)c1 | / | / | . | / | / | / | / | /
Cc1ccc(S(=O)(=O)NN=CC=CC=NNS(=O)(=O)c2ccc(C)cc2)cc1 | . | / | ? | / | / | / | 31.6µM | 35.5µM
CN1CCN(c2nc(-c3ccc(Cl)s3)cs2)CC1 | . | . | 18.9µM | . | . | . | ? | 15.8µM
CCN(CC)c1ccc(C2NC(=O)c3ccccc3N2)cc1 (stereo unspecified) | . | . | . | / | / | / | / | /
O=C(NNC(=O)c1ccc(Br)o1)c1ccc(NC(=O)c2ccccc2)cc1 | . | . | . | . | . | . | / | /
N/C(=N\c1nc2c(c(=O)[nH]1)CCCC2)Nc1ccccc1Sc1ccccc1 | . | . | . | . | . | . | / | /
O=C1C=CC(=O)N1c1ccc2c(c1)C(NC(=O)C(F)(F)F)c1ccccc1-2 (stereo unspecified) | . | 45µM | 6.7µM | / | / | / | 7.9µM | 10µM
Cc1nc(Nc2nc3ccccc3o2)nc(C)c1C | . | ? | 30µM | . | . | . | . | .
Cc1ccc(C)c(OCc2nnc(NC(=O)c3ccco3)s2)c1 | . | . | . | . | . | . | / | /
COc1cccc(C(=O)CSc2nnc(CNS(C)(=O)=O)n2-c2ccc(C)cc2)c1 | . | ? | . | . | . | . | ? | 28.2µM
O=c1nccc(N/N=C/c2ccccc2O)[nH]1 | . | . | ? | . | . | . | ? | .
CCCCn1c2nc3ccccc3nc2c2c(=O)n(CCC(C)C)cnc21 | . | . | . | . | . | . | / | /
O=C(O)c1cc(N=Nc2c(O)ccc3ccccc23)cc(C(=O)O)c1 | ? | . | 9.5µM | . | . | . | 7.1µM | 13µM
CC(C)[C@@H](C(=O)N1CCN(Cc2ccc3c(c2)OCO3)CC1)n1nnc2ccccc2c1=O | . | . | . | . | / | . | / | /
Cc1cccc(NC(=O)CN2C(=O)N/C(=C/c3ccc(C)o3)C2=O)c1 | . | ? | . | . | . | . | ? | 35µM
Cc1ccc(Nc2nc(CSc3nnnn3C)cs2)cc1 | . | . | . | . | . | . | / | /
O=c1ccc2nc3ccccc3sc-2c1 | / | / | 21µM | / | / | / | 13µM | ?
Cc1ccc(C(=O)N(Cc2ccc3c(c2)OCO3)Cc2nc3ccccc3c(=O)[nH]2)cc1 | . | . | . | . | . | . | / | /
COC(=O)CCC(=O)OC1(C)C(=O)C2=CN(CCc3c[nH]c4ccccc34)C(c3ccc(OC)cc3)=CC2=C(Br)C1=O (stereo unspecified) | ? | . | . | / | . | / | / | /
Cc1ccc(S(=O)(=O)NNC(=O)C(=O)NNS(=O)(=O)c2ccc(C)cc2)cc1 | . | . | . | . | . | . | / | /
CC(=O)NC1=NC(=O)/C(=C/c2cn(C(C)=O)nc2-c2ccccc2)S1 | . | ? | 9.5µM | . | . | . | ? | ?
COCCn1c(SCCN2CCOCC2)nc2c1c(=O)[nH]c(=O)n2C | . | ? | 12µM | . | . | . | 10µM | 14µM
Cc1[nH]c2ccccc2c1C1=CC(=O)C=CC1=O | . | 28.2µM | 3.36µM | / | / | / | 0.562µM | 2.82µM
O=C(Nc1ccc2c(c1)ncn2-c1ccccc1)c1ccco1 | . | . | ? | . | . | . | 14.1µM | 4.47µM
COc1ccc(NC(=O)C2Cc3ccccc3O/C2=N\O)cc1 (stereo unspecified) | . | . | . | . | . | . | / | /
